Most compounds without a hit are left out; they make up all but 2.8% or so of the library.
PolyA inh: polyadenylation inhibitors in yeast reporter cells, primary screen, luminescence, S. cerevisiae. activity score, % at 12 µM. S. cerevisiae SKY197-pL101 polyadenylation reporter, beta-gal luminescence; efflux-impaired pdr1/pdr3 knockout yeast; score 100 = 6 SD above DMSO. hit rate 0.02% among 300,000;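 active means lowest replicate activity score at least 50, where 100 means six control SD above control mean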;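 further: yeast exposed to compound for 9 h at 30 °C; higher score means more reporter readthrough which indicates perturbed polyadenylation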
pCIP destab: p/CIP-EGFP fusion destabilizers, primary screen, fluorescence, F442A cells. decrease of EGFP signal, % at 10 µM. hit rate 0.01% among 290,000. Q05BA5. 16 h;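 active means EGFP signal decrease of at least 30% at 10 µM or well 3 SD below plate mean, unless failing retest; inactive means the rest, including hits failing retest or dose response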
HIF act: HIF pathway transcriptional activators, primary screen, cell-based, U2OS HRE-luciferase, luminescence. AID 1910, 2009. activation, % at 7.5 µM (by protocol). hit rate 0.32% among 300,000. U2OS HRE-luciferase reporter; normalized: DMSO 0%, desferrioxamine 100%;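 active means mean activation of at least 10% of the iron chelator positive control signal, with at least half of replicates also reaching 10%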
Platelet DG rel: inhibitors of platelet dense granule secretion, primary screen, cell-based, MLPCN, human platelets. human platelet-rich plasma, SFLLRN dense granule ATP release, luminescence. inhibition, %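 (compounds screened at 7.5 µM in platelet-rich plasma)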. hit rate 0.22% among 300,000;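 active means mean replicate score, as percent of positive control, at or above 50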
AHR act: AHR activators, primary screen, cell-based, luminescence, luciferase reporter, human | AHR-responsive luciferase reporter cells | hit rate 2.5% among 320,000 | Aryl hydrocarbon receptor (Homo sapiens), P35869 | activation, % at 5 µM | AID 2796, 2010; in the data active means activation above about 47%;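 further: 0% = vehicle wells and 100% = reference agonist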
* = called active by the depositor; · = no result shown.

SMILES | PolyA inh | pCIP destab | HIF act | Platelet DG rel | AHR act
CCOc1cccc(/C=C/c2cc(C(=O)O)c3ccccc3n2)c1OC | -21 | 8 | 1 | 1 | 2
CCN(Cc1cnn(C)c1)C(=O)c1ccc2nc(Cc3cccc(Cl)c3)oc2c1 | 5 | -3 | 0 | -10 | 1
Cn1c(NCc2ccccc2O)nc2ccccc21 | -3 | 4 | 1 | 9 | -1
Cn1c(=S)n(/N=C/c2ccc3c(c2)OCO3)c2ccccc21 | · | -2 | · | · | 58*
N#Cc1ccccc1OCCCN1CCC(Cc2ccccc2)CC1 | -2 | 0 | 45* | 11 | 0
Cc1ccc([C@@H]2CC=C(C(=O)O)[C@H](c3ccc(Cl)cc3)N2S(=O)(=O)c2ccccc2C)cc1 | · | · | · | · | 0
CC(=O)Nc1ccc(S(=O)(=O)NNC(=O)c2cccc3ccccc23)cc1 | -13 | 9 | -1 | 0 | 7
COc1ccc(CN(CC2CCC(C(=O)O)CC2)C(=S)Nc2cc(C)ccc2C)cc1 (centres undefined) | · | -12 | · | · | ·
O=C(Nc1ccccn1)C1CCN(S(=O)(=O)c2ccc(Cl)cc2)CC1 | -7 | · | 1 | 0 | 0
CCOc1ccc(OCCC(=O)Nc2ccc(F)cc2C)cc1 | -4 | 11 | 0 | -9 | 9
C=C(C)CNC(=S)N=Nc1c(O)[nH]c2ccc([N+](=O)[O-])cc12 | -13 | -4 | -1 | 0 | 26
O=C(/C=C/c1cccs1)N1CCc2ccccc21 | -15 | -9 | -1 | 21 | 54*
O=c1c2[nH]c3ccccc3c2ncn1CCCn1ccnc1 | 17 | 10 | 0 | -11 | 66*
Cc1[nH]c2ccccc2c1C(=O)CSc1ccccn1 | 10 | -10 | 1 | -4 | 53*
Cn1c2ccc(Cl)cc2c2nc3ccccc3nc21 | -12 | 4 | 1 | 11 | 56*
Cc1ccccc1N=Nc1c(O)[nH]c2ccccc12 | -6 | · | 1 | 1 | 48*
COc1ccccc1N1CCN(C(=O)CSc2nnc3c4ccccc4nc(Cc4ccccc4)n23)CC1 | -5 | 0 | 0 | -1 | 0
COc1cc(OC)cc(C(=O)Nc2ccc(-n3cnnn3)c(C)c2)c1 | 12 | -4 | 2 | 43 | -11
O=S(=O)(NCCc1csc(-c2cccnc2)n1)c1cccs1 | -7 | 0 | 1 | 0 | 69*
CC(C)[C@H](NC(=O)c1ccccc1Cl)C(=O)Nc1nc(-c2ccccn2)cs1 | -17 | -2 | 20* | -30 | 11
CCN(CC)c1ccc(/C=N/NC(=O)c2cc3ccccc3[nH]2)cc1 | 13 | -6 | 0 | 7 | 58*
Cc1[nH]nc(Nc2ccccc2)c1[N+](=O)[O-] | -8 | 21 | 2 | 0 | 20
CCn1c(SCC(=O)N(C)c2c(N)n(Cc3ccccc3)c(=O)[nH]c2=O)nc2ccccc21 | 4 | 7 | 0 | 59* | 4
CCOc1ccc(N/C(N)=N/c2nc(C)cc(C)n2)cc1 | 29 | 1 | -4 | 8 | 11
COc1ccc(OC)c(NC(=O)c2cc3ccccc3o2)c1 | -12 | -9 | 1 | -3 | 61*
SMILES | PolyA inh | pCIP destab | HIF act | Platelet DG rel | AHR act
Oc1ccccc1/C=N/Nc1nc2ccccc2o1 | -25 | 0 | 26* | 11 | 15
O=C(O)CSCC(=O)N1N=C2/C(=C/c3ccccc3)CCCC2C1c1ccccc1 (centres undefined) | 5 | 1 | 1 | 2 | 49*
O=C(Nc1ccccc1)c1cnc2n(c1=O)CCS2 | 9 | 3 | 1 | 25 | 54*
CCOC(=O)N1CCN(S(=O)(=O)N2CCCC(C(=O)NCCCN3CCCCC3)C2)CC1 (centres undefined) | 5 | -9 | 1 | 3 | 0
COCCCn1[nH]c2c3c(ccc2c1=O)C(=O)c1ccccc1C3=O | -2 | -4 | 0 | -1 | 52*
CC(=O)c1cccc(NC(=S)NC(=O)c2ccccc2Cl)c1 | 11 | -7 | 1 | -4 | 17
COc1cc(/C=N/N(C)c2ccccc2)cc(Cl)c1O | -7 | 9 | 2 | -3 | 52*
Nc1c2c(nc3ccc(Br)cc13)N(c1ccccc1)CC2 | · | 4 | · | · | 76*
COc1ccc(-c2nnn(CC(=O)N(CC(=O)NC3CCCC3)c3ccccc3F)n2)cc1OC | 36 | 5 | 0 | -1 | 2
CCN(CC)CCn1c2ccccc2c2nc3ccccc3nc21 | 8 | -176 | 4 | -11 | 64*
c1ccc2c(c1)nc(N1CCOCC1)c1c3ccccc3[nH]c21 | -34 | -6 | 4 | -1 | 95*
CCCc1ccc(NC(=O)C2CCCN(c3cnccn3)C2)cc1 (centres undefined) | -7 | -2 | 1 | -2 | 48*
CC(NC(=O)CCCc1nnc2n(C)c(=O)c3sccc3n12)c1ccccc1 (centres undefined) | 11 | 0 | -1 | 3 | 36
Cn1cc(/C=C2\SC(=S)N(NC(=O)c3ccccc3)C2=O)c2ccccc21 | -11 | -49 | -4 | 0 | 21
CCOc1ccccc1NC(=O)COC(=O)C1CC(=O)N(c2c(C)cccc2C)C1 (centres undefined) | 0 | 3 | -2 | 2 | 4
CC(=O)c1cccc(NC(=O)CSc2ncc(C(=O)Nc3ccccc3)c(=O)n2C)c1 | -8 | · | -1 | 12 | 13
CCCC(=O)N1CCCC(C(=O)c2ccc(OC)c(OC)c2)C1 (centres undefined) | 2 | -10 | -1 | -2 | 2
Cc1oc(-c2ccccc2F)nc1CS(=O)CC(=O)NCc1ccc2c(c1)OCO2 (centres undefined) | -1 | -7 | 0 | 15 | 50*
O=C(Nc1ccccc1)OCc1cc(-c2ccccc2Cl)on1 | 2 | -13 | 1 | 52* | -7
Cc1ccc(S(=O)(=O)NCCc2nc3ccccc3[nH]2)cc1 | 13 | -9 | 0 | 17 | -1
c1ccc(Nc2cc(Nc3ccccc3)[nH]n2)cc1 | -7 | 6 | 0 | 6 | 70*
CCC(=O)Nc1nc(C)c(-c2csc(Nc3cccc(O)c3)n2)s1 | 10 | 2 | 1 | 9 | 41
COC(=O)c1[nH]c2ccc(Br)cc2c1NC(=O)CN1CCCc2ccccc21 | -60 | -3 | 0 | 5 | 48*
O=C(Nc1nnc(Cc2ccc([N+](=O)[O-])cc2)s1)c1ccc2c(c1)OCO2 | 12 | -14 | 1 | -5 | 55*
c1ccc(-c2nc(-c3cccnc3)n[nH]2)cc1 | 20 | -5 | 1 | -2 | 65*
CCN(CC)S(=O)(=O)c1ccc(N2CCOCC2)c(NC(=O)c2cccc3ccccc23)c1 | -5 | -12 | 46* | 1 | -1
NS(=O)(=O)c1cccc(NC(=O)COC(=O)CN2C(=O)c3ccccc3C2=O)c1 | · | · | · | · | 0
CCc1nc(N2CCN(C(=O)c3ccccc3)CC2)c2c3c(sc2n1)CCCC3 | -11 | -10 | -1 | 2 | -1
c1coc(-c2nnc(-c3ccc4c(c3)OCO4)o2)c1 | -6 | 5 | · | 1 | ·
Cc1[nH]c2ccccc2c1/C=C/C(=O)c1ccncc1 | -46 | -13 | 0 | -1 | 56*

Screens (PubChem)
